Experimental data as given in the supplement of paper PMC10849652.
The full data set covers some 7,900 targets. This sample favours those with a hit. About 0.6% of all pairs of compound and target were hits. A number with no mark means an inactive call.

Each target was assayed with CC[C@@H]1C(=O)N(C)c2cnc(Nc3ccc(C(=O)NC4CCN(C)CC4)cc3OC)nc2N1C1CCCC1 (assay: log2 fold change, soluble protein after heating vs DMSO (PISA); higher = thermal stabilisation; K562 cells, 10 uM, 30 min; active = over 0.2 and 3.5 SD of the protein, either way, in both replicates (recomputed)).
Summary of the method: (§1)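 K562 cells at 2×10^6 cells/mL were treated with 10 μM compound for 30 min. Aliquots were heated for 3 min across 48°C-58°C, pooled, and extracted in PBS with 0.5% NP-40 at 4°C; soluble protein was the supernatant after 21,000xg for 90 min. Soluble protein was quantified by TMTpro 16plex LC-MS/MS with channel sums equalised, and reported as log2 fold change in thermal stability against DMSO controls, with values from duplicates.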

Sequence of UniProt O00217 (O00217 whole entry, looked up): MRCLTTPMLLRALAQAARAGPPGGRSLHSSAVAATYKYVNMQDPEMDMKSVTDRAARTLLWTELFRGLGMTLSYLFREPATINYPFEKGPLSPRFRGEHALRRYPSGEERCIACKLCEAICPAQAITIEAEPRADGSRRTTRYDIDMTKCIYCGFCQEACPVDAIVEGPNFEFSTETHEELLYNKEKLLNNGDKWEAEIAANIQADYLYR
Sequence of UniProt O60934 (O60934 whole entry, looked up): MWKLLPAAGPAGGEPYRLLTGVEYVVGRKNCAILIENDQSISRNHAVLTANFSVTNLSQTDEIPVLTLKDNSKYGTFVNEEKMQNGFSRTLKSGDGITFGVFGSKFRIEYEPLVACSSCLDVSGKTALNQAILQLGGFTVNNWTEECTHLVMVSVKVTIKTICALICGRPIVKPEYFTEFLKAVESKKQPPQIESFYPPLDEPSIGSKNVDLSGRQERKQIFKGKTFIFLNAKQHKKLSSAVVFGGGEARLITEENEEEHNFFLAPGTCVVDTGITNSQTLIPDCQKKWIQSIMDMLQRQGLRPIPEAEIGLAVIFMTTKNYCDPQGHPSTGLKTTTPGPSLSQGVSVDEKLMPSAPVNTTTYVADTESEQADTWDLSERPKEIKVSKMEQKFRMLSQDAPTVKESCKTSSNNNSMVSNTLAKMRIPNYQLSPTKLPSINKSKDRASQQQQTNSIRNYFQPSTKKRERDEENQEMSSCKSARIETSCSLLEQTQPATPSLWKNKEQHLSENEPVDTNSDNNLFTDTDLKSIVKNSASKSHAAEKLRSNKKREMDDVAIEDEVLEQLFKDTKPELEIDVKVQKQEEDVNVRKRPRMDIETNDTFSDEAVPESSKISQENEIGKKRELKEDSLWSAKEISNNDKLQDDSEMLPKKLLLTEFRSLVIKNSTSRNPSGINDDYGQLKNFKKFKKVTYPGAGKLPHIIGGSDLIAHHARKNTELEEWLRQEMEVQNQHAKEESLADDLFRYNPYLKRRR
Sequence of UniProt P00846 (P00846 whole entry, looked up): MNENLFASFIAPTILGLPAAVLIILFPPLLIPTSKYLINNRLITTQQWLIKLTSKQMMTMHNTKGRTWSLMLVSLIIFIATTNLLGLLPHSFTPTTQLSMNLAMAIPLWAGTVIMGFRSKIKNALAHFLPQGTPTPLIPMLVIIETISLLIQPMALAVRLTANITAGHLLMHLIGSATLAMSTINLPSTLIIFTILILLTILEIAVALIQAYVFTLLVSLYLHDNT
Sequence of UniProt P49914 (P49914 whole entry, looked up): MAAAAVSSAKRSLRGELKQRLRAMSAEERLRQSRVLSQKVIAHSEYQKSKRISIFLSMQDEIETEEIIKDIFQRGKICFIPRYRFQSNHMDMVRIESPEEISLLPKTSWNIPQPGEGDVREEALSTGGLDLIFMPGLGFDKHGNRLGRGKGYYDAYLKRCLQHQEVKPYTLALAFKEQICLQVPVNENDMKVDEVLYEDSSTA
Sequence of UniProt Q96PU5 (Q96PU5 whole entry, looked up): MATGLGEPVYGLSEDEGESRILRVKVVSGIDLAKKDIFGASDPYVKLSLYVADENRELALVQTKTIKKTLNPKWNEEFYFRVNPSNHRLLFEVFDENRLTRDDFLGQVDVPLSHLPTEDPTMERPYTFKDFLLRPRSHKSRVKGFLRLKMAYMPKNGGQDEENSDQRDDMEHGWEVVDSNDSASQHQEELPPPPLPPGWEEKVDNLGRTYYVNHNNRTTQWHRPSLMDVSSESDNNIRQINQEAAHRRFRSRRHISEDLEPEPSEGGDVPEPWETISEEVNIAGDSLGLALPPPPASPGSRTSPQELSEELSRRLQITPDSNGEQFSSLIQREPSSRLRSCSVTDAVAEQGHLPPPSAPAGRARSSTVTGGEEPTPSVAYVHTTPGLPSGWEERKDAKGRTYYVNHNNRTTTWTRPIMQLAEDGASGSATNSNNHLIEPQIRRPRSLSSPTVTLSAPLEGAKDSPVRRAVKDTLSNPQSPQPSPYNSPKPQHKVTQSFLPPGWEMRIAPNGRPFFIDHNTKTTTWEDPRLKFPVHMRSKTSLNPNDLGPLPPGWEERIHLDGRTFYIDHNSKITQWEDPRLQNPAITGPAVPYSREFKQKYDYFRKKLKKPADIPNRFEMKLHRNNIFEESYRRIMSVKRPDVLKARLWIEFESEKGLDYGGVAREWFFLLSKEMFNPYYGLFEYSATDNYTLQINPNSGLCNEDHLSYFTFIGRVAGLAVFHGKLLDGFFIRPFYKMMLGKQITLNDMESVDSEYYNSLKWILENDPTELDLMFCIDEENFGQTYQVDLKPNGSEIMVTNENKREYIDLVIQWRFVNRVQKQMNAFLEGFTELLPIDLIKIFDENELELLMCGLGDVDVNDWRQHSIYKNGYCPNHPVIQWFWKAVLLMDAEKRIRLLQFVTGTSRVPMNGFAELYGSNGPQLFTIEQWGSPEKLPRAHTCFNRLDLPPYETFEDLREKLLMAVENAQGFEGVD
Sequence of UniProt O75323 (O75323 whole entry, looked up): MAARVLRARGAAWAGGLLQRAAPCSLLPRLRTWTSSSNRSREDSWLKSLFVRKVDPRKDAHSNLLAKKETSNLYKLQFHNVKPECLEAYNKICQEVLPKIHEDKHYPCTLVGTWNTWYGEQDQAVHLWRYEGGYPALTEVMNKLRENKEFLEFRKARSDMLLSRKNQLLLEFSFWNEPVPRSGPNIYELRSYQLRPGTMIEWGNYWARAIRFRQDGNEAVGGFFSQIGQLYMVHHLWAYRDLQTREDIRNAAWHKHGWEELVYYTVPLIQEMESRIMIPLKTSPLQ
Sequence of UniProt O14950 (O14950 whole entry, looked up): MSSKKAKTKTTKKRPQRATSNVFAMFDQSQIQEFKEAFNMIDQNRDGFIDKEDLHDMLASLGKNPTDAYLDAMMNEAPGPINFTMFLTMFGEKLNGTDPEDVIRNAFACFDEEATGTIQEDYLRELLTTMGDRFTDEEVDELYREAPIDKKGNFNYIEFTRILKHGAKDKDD
Sequence of UniProt O75251 (O75251 whole entry, looked up): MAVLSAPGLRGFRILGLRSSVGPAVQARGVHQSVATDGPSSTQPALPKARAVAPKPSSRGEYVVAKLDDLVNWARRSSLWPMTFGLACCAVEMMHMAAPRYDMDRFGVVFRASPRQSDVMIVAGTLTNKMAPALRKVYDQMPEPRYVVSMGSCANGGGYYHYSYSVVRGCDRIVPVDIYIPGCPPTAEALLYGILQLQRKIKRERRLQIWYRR
Sequence of UniProt Q12968 (Q12968 whole entry, looked up): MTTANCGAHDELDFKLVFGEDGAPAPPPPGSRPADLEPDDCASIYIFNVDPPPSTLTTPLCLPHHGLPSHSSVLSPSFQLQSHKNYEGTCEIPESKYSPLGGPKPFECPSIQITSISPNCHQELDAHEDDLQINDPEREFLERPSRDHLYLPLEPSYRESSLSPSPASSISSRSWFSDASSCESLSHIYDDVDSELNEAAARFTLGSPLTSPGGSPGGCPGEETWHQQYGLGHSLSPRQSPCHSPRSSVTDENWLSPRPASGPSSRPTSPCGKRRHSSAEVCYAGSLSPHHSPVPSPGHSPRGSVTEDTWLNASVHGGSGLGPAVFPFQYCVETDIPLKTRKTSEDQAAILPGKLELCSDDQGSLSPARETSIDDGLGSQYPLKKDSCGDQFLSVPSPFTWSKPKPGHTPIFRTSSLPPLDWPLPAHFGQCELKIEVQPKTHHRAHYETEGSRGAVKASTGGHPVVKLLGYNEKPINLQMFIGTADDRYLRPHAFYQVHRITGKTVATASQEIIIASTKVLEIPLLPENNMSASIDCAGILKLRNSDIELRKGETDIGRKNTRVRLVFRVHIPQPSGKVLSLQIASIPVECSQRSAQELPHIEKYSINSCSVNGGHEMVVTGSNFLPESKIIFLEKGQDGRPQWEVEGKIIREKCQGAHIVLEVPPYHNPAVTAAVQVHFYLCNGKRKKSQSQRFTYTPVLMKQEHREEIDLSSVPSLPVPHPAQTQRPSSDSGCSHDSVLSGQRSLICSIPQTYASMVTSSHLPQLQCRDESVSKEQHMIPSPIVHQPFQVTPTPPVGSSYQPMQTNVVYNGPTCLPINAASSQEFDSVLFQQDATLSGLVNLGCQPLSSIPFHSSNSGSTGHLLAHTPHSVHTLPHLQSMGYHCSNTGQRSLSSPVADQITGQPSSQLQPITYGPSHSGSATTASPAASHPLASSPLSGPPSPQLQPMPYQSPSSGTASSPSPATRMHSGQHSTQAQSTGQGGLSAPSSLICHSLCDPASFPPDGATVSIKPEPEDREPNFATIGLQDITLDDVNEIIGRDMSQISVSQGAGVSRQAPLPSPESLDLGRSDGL
Sequence of UniProt O00567 (O00567 whole entry, looked up): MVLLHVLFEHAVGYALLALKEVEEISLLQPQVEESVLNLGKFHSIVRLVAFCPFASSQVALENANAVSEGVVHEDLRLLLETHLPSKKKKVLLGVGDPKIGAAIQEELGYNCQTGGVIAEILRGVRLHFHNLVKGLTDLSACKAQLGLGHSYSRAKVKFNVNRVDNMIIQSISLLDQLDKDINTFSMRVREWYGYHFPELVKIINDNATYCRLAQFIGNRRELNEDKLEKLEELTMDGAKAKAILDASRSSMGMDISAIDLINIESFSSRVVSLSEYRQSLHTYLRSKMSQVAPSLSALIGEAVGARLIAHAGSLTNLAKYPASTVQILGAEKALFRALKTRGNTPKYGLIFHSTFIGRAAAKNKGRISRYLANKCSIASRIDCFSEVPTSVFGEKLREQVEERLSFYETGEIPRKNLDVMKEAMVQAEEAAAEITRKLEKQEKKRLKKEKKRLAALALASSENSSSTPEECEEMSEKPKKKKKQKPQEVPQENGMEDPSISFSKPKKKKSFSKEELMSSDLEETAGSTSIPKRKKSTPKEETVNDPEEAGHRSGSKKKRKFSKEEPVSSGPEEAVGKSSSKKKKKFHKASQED
Sequence of UniProt P68402 (P68402 whole entry, looked up): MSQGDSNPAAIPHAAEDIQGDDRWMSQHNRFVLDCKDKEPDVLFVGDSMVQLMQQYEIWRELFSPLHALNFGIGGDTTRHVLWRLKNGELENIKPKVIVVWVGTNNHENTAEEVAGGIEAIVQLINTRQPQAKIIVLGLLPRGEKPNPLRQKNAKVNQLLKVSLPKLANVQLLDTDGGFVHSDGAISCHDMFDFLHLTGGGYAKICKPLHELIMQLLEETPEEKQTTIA

Target	log2 fold change
NELFB isoform 2 (UniProt Q8WX92)	-0.176
MRPL50 (UniProt Q8N5N7)	0.026
MRPL46 (UniProt Q9H2W6)	0.209
NOP56 (UniProt O00567)	0.141
MTHFS (UniProt P49914)	0.082
MKNK1 (UniProt Q9BUB5)	-0.148
NMNAT1 (UniProt Q9HAN9)	0.302
MT-ATP6 (UniProt P00846)	0.043
NFATC3 (UniProt Q12968)	0.038
NELFA (UniProt Q9H3P2)	-0.4
OSTM1 (UniProt Q86WC4)	-0.216
NDUFS8 (UniProt O00217)	-0.103
MITD1 (UniProt Q8WV92)	-0.16
NFX1 (UniProt Q12986)	0.029
NBN (UniProt O60934)	-0.072
NDUFS7 (UniProt O75251)	-0.043
NA, A0A096LPI6	0.023
NSMCE2 (UniProt Q96MF7)	0.072
NIPSNAP2 (UniProt O75323)	0.043
MRPS10 (UniProt P82664)	0.02

Target	log2 fold change
NNT (UniProt Q13423)	0
NEU1 (UniProt Q99519)	-0.184
NOL11 (UniProt Q9H8H0)	0.029
MRPS25 (UniProt P82663)	0.031
MRPS5 (UniProt P82675)	0.005
NMT2 (UniProt O60551)	0.013
NEDD4L (UniProt Q96PU5)	-0.02
NR2C2 isoform 2 (UniProt P49116)	0.051
P4HA2 (UniProt O15460)	0.08
OSTC (UniProt Q9NRP0)	-0.01
NFATC2 (UniProt Q13469)	-0.098
PAFAH1B2 (UniProt P68402)	0.002
NA, A0A0B4J2A0	-0.163
OXSM (UniProt Q9NWU1)	-0.063
NDUFA12 (UniProt Q9UI09)	-0.135
NOP58 (UniProt Q9Y2X3)	0.095
MSTO1 (UniProt Q9BUK6)	0.014
MRPS27 isoform 2 (UniProt Q92552)	-0.02
MYL12B (UniProt O14950)	-0.053

Each target was assayed with CC[C@@H]1C(=O)N(C)c2cnc(Nc3ccc(C(=O)N[C@H]4CC[C@H](N5CCN(CC6CC6)CC5)CC4)cc3OC)nc2N1C(C)C [volasertib] in the same assay as above.
Summary of the method: as §1

Target	log2 fold change
NELFB isoform 2 (UniProt Q8WX92)	-0.68 (active)
MRPL50 (UniProt Q8N5N7)	-0.029
MRPL46 (UniProt Q9H2W6)	0.302
NOP56 (UniProt O00567)	0.238
MTHFS (UniProt P49914)	0.236 (active)
MKNK1 (UniProt Q9BUB5)	-0.183
NMNAT1 (UniProt Q9HAN9)	0.161
MT-ATP6 (UniProt P00846)	-0.091
NFATC3 (UniProt Q12968)	-0.331
NELFA (UniProt Q9H3P2)	-0.868 (active)
OSTM1 (UniProt Q86WC4)	-0.169
NDUFS8 (UniProt O00217)	-0.097
MITD1 (UniProt Q8WV92)	-0.266
NFX1 (UniProt Q12986)	0.15
NBN (UniProt O60934)	-0.219 (active)
NDUFS7 (UniProt O75251)	-0.042
NA, A0A096LPI6	0.044
NSMCE2 (UniProt Q96MF7)	-0.032
NIPSNAP2 (UniProt O75323)	0.009
MRPS10 (UniProt P82664)	0.027

Target	log2 fold change
NNT (UniProt Q13423)	0.013
NEU1 (UniProt Q99519)	-0.501 (active)
NOL11 (UniProt Q9H8H0)	-0.097
MRPS25 (UniProt P82663)	-0.057
MRPS5 (UniProt P82675)	-0.066
NMT2 (UniProt O60551)	-0.177
NEDD4L (UniProt Q96PU5)	-0.425 (active)
NR2C2 isoform 2 (UniProt P49116)	-0.102
P4HA2 (UniProt O15460)	-0.012
OSTC (UniProt Q9NRP0)	-0.141
NFATC2 (UniProt Q13469)	-0.281
PAFAH1B2 (UniProt P68402)	0.064
NA, A0A0B4J2A0	-0.036
OXSM (UniProt Q9NWU1)	-0.017
NDUFA12 (UniProt Q9UI09)	-0.244
NOP58 (UniProt Q9Y2X3)	-0.066
MSTO1 (UniProt Q9BUK6)	-0.012
MRPS27 isoform 2 (UniProt Q92552)	-0.041
MYL12B (UniProt O14950)	-0.085
